# The full list was thinned out, with hits kept by preference.
# Pf Dd2 growth = blocks in vitro growth of P. falciparum Dd2 | P. falciparum Dd2 growth, SYBR Green, 72 h | Potency, µM (doses to about 28.9 µM), most hits filed as inhibitors | actives 4.3% (n = 120,000); active means well fitted inhibition curve with a large enough effect; further: nearly all actives have a fitted effect of over 65% in size
#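 Infected erythrocytes (Dd2, 0.3% parasitemia, 2.5% hematocrit final) are added to compound in RPMI-1640/Albumax II medium, grown 72 h at 37C in low oxygen, then lysed with saponin/Triton-X containing SYBR Green and read by fluorescence.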
# A number is an active result; i = inactive; [ ] = another dose, or the depositor's remark.
SMILES,Pf Dd2 growth
COc1ccc2nc(N(Cc3cccnc3)C(=O)CCc3ccccc3)sc2c1,1µM
COc1ccc(C(=O)N[C@@H]2CCC[C@@H]2C(=O)N2CCN(c3ncccn3)CC2)cn1,i
Cc1cn2nc(C(=O)N3CCC(NC(=O)c4cccc(F)c4)CC3)cc2c(=O)[nH]1,i
Cc1ccc(-c2nnc(SCC(=O)NC3CCCC3)nc2-c2ccc(C)cc2)cc1,5.01µM
CCCN1C(=O)CC[C@H]2CN(C(=O)c3cnc(C4CC4)[nH]c3=O)CC[C@H]21,i
O=C(NCc1nnc2ccc(-c3ccccc3)nn12)c1ccc(Cl)s1,i
CCN1CCN(C(=O)c2cnn(-c3ccc(F)cc3F)c2C2CCN(C(=O)OC(C)(C)C)CC2)CC1,i
Cn1ccc(C(=O)N2CC(COc3ccccc3)C3(C2)CN(c2ccccc2)C3)n1 (configuration not stated),i
Cc1ccncc1C(=O)N1CC(N(C)Cc2cccnc2)C1,i
COc1ccc(CCc2nc3nccc(-c4ccc(F)cc4)n3n2)cc1OC,i
COc1ccc(CN2CCCC(c3nn(-c4ccc(OC)cc4)c(=O)[nH]3)C2)cc1 (configuration not stated),i
COc1cccc(N2CCN(C(=O)C[C@H]3NC(=O)c4ccccc4NC3=O)CC2)c1,i
CCOc1ccc(Nc2nc(-c3cccc(Cl)c3)c3c(n2)-c2ccccc2OC3)cc1,10µM
Cc1ccc(NC(=O)C2CCCN2S(=O)(=O)c2cccc3nsnc23)c(C)c1 (configuration not stated),i
CC1(C)C(=O)N(CCOc2ccccc2)[C@H]2CN(c3cccc(C(F)(F)F)c3)C[C@@H]2[S+]1(=O)[O-],i
Cc1ccc(-c2cc(N3CCCN(C(=O)Cc4cccs4)CC3)n[nH]2)cc1C,i
COc1ccc(C(=O)N2CC(Oc3ccc(F)cc3F)C2)cc1,i
N#Cc1ccc(CN2CCCN(S(=O)(=O)c3ccccc3)CCC(=O)NCC2)cc1,i
CC(C)Cn1nc2n(c1=O)CCN(S(=O)(=O)c1cccs1)CC2,i
O=C1NCCCCCCN(C(=O)CC2CCCCC2)[C@H]2C[C@H](c3nc(Cc4ccccc4)no3)C[C@@H]12,i
COc1ccc(NC(=O)c2cc3c(N(C)Cc4ccccc4)nc(C)cn3n2)cc1OC,i
Cc1ccc(-c2ccc(C=O)cc2)cc1Cl,i
CN(C)C[C@@H]1CN(C2CCOCC2)C[C@H]1NC(=O)C1CC=CCC1 (some centres not stated),i
Fc1ccc(Nc2nc(-c3ccc(F)cc3)c3c(n2)-c2ccccc2OC3)cc1,i
Cc1nn(-c2ccccc2)c(C)c1[C@@H]1C=C[C@@H](NC(=O)CC(C)(C)CC(=O)O)C1,i
SMILES,Pf Dd2 growth
Cc1nccn1CC1(CNc2ncncn2)CC1,i
COc1cccc(/C=C/c2nc3ccccc3c(=O)n2-c2ccc(C)c(C)c2)c1OC,i
O=C1CO[C@H]2CCN(Cc3ccccc3Cl)CC[C@@H]2N1c1ccccc1,i
Cn1cccc1C(=O)N1CCCC(C(=O)NCc2ccccc2)CCNC(=O)CC1 (configuration not stated),i
O=C(Cn1nc2n(c1=O)CCCCC2)Nc1ccccc1C(F)(F)F,i
CCn1c(=O)n(CC)c2cc(N3CCCCC3)c(NC(=O)Nc3cc(Cl)ccc3OC)cc21,8.91µM
CN(C)S(=O)(=O)c1ccc(C(=O)N2CC(=O)Nc3ccc(Br)cc3C2c2ccc(F)cc2)cc1 (configuration not stated),i
CNC(=O)[C@H]1C[C@H](Oc2cccnc2)CN1S(=O)(=O)c1cccc(OC)c1,i
CN(Cc1ccccc1)Cc1cn(C[C@H]2CC3CCN2C[C@@H]3C(=O)NCc2ccc(F)cc2)nn1 (some centres not stated),10µM
CC(=O)c1cccc(NC(=O)Nc2cc3c(cc2N2CCCC2)n(C)c(=O)n3C)c1,i
c1ccc(-c2ccc3ncc(Nc4ccc(N5CCOCC5)cc4)n3n2)cc1,i
COc1ccc(OC)c(CN2CCNc3cnc(Nc4cccnc4)cc3C2)c1,i
Cc1cc2nc3n(c(=O)c2n1CC(=O)Nc1cccc(C#N)c1)CCCCC3,i
O=C(Nc1ccc(-c2nnc3n2CCCC3)cc1)c1cccc(Cl)c1,i
CC1=CCN(Cc2ccc(OCC(O)CN3CCN(C)CC3)cc2)CC1 (configuration not stated),i
Cc1ccc2oc3c(c(=O)c2c1)C(c1ccc(O)cc1)N(CCCN(C)C)C3=O (configuration not stated),i
Cc1nc(-c2ccco2)cc([C@H]2CN3CC[C@H]2C[C@@H]3CNC(=O)c2ccccc2)n1,i
CCOC(=O)c1ccc(NC(=O)c2ccc3c(c2)N(C)C2CCCCN2C3=O)cc1 (configuration not stated),i
c1ccc(Nc2cc3c(cn2)CN(CC2CC2)CCN3)cc1,13µM
COc1cc2c(cc1OC1CCCC1)NC(=O)C21CCN(c2cc(NC3CC3)ncn2)CC1,i
O=C(Nc1cccc(-c2nnc3n2CCCC3)c1)c1cc(C2CC2)[nH]n1,4µM
CC(=O)Nc1ccc(-c2ccc(=O)n3c2[C@@H]2C[C@@H](CN(S(=O)(=O)c4cccs4)C2)C3)cc1,i
CC(=O)N1CC(=O)Nc2ccc(F)cc2C1c1ccccc1 (configuration not stated),i
COCCNC(=O)[C@@H]1C[C@H](Oc2ccccc2)CN1C(=O)COc1ccccc1,i
CN1CCC(N[C@@H]2CO[C@H](CNC(=O)C3CCCC3)[C@H]2O)CC1,i
SMILES,Pf Dd2 growth
Cc1cc(Cl)ccc1-n1nc(C)c([C@@H]2C=C[C@@H](NC(=O)c3ccc(N(C)C)cc3)C2)c1C,10µM
CN(C)c1ccc(CN2CCn3c(nn(-c4ccc([N+](=O)[O-])cc4)c3=O)C2)cc1,i
COc1ccc(C(=O)Nc2cccc(-c3nnc4n3CCCC4)c2)cc1OC,5µM
c1ccc(CN2C[C@H]3CCN(C4CCOCC4)C[C@H]32)cc1,i
Cc1noc(C)c1S(=O)(=O)N1CCCCC1CCn1cccn1 (configuration not stated),i
CN(C)c1cc(N2CCCC(NC(=O)c3ccc(C#N)cc3)C2)ncn1 (configuration not stated),i[5.79 µM]
COc1ccc(C(=O)NC2CCN(c3cc(-c4ccccc4)[nH]n3)C2)c(C)c1 (configuration not stated),i
C[C@@]12CC[C@H]3O[C@H](COc4ccccc4)OC[C@@]3(C)C1CC[C@@H](O)C2CC(=O)N1CCCC1 (some centres not stated),i
COc1ccc(-c2cc(N3CCC(NC(=O)c4ccc(F)cc4F)CC3)n[nH]2)cc1,1.26µM
Cc1ccc(-n2ncc3c2CCCC3NC(=O)c2cc(C(C)C)no2)cc1C (configuration not stated),i
c1cc(Cn2ccc3c(N4CCOCC4)nc(-c4cn[nH]c4)cc32)ccn1,i
Cn1cnc(S(=O)(=O)N2CCC(c3noc(-c4ccncc4)n3)C2)c1 (configuration not stated),i[5.79 µM]
COc1ccc(NC(=O)Cn2c(-c3ccc(F)cc3)nc(C)cc2=O)c(OC)c1,i
COc1ccc(Cl)cc1C(=O)NC1CCN(c2cc(-c3ccc(F)cc3)[nH]n2)C1 (configuration not stated),i
Cc1ccc(-n2c(/C=C/c3cccs3)nc3ccccc3c2=O)cc1C,8.9µM

# Screening results: PubChem, National Center for Advancing Translational Sciences (NCATS)
